Laboratory results as given in ChEMBL document CHEMBL3988442, “University of Dundee, Small-Polar-MMV Screening Library” (2021).
For some assays here: Entries with a potency or affinity are not part of this list.

Legend:
Set-up in all cases: scale not given: direction of the effect not stated beside the values
[1] = target: Protein translocase subunit SecA (Escherichia coli (strain K12)) (UniProt P10408); experiment: Assay to Identify E. coli SecA ATPase Inhibitors; assay type: functional; details: 30 µM
Sequence of Protein translocase subunit SecA (Escherichia coli (strain K12)) (P10408 whole entry): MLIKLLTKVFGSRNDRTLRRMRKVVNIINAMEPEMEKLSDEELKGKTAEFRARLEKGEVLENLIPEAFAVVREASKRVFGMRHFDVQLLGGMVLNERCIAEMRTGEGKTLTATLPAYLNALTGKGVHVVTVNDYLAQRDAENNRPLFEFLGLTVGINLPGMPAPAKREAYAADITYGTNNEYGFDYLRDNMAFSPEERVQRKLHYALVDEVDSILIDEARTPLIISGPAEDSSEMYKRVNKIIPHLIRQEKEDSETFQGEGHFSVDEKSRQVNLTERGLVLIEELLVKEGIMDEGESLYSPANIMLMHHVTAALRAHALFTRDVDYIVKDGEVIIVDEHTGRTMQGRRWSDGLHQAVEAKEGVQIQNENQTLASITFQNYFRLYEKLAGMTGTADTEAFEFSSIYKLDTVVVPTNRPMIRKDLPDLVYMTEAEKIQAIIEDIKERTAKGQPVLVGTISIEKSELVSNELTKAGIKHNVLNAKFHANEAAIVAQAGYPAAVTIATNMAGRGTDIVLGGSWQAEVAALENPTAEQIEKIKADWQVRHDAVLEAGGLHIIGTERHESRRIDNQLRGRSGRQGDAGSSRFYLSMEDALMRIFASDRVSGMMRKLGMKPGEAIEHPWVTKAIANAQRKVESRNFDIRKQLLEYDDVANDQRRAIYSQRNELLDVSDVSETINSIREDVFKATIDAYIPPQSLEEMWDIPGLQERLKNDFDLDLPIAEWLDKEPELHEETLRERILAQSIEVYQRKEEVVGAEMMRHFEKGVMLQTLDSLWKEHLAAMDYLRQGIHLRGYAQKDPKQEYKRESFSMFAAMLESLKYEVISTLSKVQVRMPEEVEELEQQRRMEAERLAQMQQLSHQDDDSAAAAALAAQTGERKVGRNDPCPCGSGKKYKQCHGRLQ

[2] = target: T1, Ubiquitin-activating enzyme e1, putative (Leishmania donovani (strain BPK282A1)) (UniProt E9BSI1); experiment: Leishmania donovani Ubiquitin Activating Enzyme (LdE1); assay type: functional; details: 30 µM
T1 sequence (whole entry): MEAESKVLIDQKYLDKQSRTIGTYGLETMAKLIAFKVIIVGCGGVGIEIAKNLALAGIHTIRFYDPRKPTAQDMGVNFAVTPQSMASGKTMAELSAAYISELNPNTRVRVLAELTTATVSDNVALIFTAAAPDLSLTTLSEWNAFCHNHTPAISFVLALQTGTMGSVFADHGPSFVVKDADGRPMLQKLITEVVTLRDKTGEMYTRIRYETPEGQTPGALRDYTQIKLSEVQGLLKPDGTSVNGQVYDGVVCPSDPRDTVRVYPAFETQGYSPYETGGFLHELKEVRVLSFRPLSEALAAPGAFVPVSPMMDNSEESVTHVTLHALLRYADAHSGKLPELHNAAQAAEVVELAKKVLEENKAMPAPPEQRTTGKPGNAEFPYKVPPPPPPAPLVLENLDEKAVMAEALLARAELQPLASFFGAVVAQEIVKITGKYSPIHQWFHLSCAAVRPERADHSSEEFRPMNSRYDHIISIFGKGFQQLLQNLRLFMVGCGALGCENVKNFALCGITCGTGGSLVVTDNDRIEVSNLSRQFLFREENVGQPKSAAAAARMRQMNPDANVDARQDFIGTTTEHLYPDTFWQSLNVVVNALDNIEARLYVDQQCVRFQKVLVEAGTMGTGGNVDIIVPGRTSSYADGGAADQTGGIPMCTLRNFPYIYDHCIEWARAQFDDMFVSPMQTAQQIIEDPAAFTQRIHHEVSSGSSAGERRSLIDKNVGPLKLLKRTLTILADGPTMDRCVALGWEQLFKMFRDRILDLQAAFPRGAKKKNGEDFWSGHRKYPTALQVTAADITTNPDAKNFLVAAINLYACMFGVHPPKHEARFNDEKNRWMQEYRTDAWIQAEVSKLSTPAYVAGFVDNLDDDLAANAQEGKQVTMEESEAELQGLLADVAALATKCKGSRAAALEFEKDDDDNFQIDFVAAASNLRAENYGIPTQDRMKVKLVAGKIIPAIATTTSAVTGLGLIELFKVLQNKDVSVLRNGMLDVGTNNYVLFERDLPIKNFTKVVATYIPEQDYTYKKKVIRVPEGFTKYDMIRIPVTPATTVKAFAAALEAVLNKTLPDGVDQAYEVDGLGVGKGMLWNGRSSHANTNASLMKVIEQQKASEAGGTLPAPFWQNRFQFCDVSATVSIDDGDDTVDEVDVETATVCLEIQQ

[3] = target: AMP-activated protein kinase, AMPK (Homo sapiens) (UniProt P54646+O43741+P54619+Q9UGJ0+Q9Y478+Q13131+Q9UGI9); experiment: AMP-dependent Kinase enzyme assay. An in vitro enzyme assay that detects ADP turnover that is directly proportional to AMPK activity. This uses naive AMPK that is activated during the assay with MK-8722; assay type: functional; details: 30 µM
[4] = target: Sialic acid-binding Ig-like lectin 9 (Homo sapiens) (UniProt Q9Y336); experiment: Hs-Siglec9 ALPHAscreen SOP 20170721; details: 10 µM
Sequence of Sialic acid-binding Ig-like lectin 9 (Homo sapiens) (Q9Y336 whole entry): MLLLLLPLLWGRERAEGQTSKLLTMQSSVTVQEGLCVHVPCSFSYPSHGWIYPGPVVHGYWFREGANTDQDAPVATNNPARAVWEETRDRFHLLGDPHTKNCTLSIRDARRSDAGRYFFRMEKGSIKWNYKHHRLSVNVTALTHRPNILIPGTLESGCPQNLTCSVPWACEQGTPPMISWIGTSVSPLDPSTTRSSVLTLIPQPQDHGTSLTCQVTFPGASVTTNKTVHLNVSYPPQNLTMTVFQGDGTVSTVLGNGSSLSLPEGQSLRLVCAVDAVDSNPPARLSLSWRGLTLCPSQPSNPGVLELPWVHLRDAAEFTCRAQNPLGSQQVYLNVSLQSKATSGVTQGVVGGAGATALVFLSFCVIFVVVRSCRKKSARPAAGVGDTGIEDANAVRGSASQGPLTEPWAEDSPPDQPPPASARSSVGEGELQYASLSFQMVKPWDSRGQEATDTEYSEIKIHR

Trypanosoma cruzi = experiment: Trypanosoma cruzi phosphomannomutase and mannose-1-phosphate guanylyltransferase assay; assay type: functional; details: 10 µM
[5] = target: T2, Arginase-2, mitochondrial (Homo sapiens) (UniProt P78540); experiment: in vitro enzyme assay to detect the production of urea directly proportional to the activity of Arginase II; assay type: functional; details: 33.3 µM; further: in the data most compounds retested in dose-response had high values
T2 sequence (whole entry): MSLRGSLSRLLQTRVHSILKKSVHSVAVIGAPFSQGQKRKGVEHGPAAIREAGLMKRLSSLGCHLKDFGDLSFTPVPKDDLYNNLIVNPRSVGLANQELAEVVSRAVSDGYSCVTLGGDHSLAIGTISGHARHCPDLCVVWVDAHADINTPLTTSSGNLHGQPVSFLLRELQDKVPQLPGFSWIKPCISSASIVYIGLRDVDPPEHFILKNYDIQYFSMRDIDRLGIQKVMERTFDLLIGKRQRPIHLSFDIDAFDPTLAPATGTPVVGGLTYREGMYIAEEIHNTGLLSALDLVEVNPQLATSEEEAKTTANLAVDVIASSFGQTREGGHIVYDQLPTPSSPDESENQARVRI

[6] = target: T3, Proteasome subunit beta (Trypanosoma cruzi) (UniProt O96673); experiment: Trypanosoma cruzi proteasome chymotrypsin-like activity (TcProtChymo) assay.; further: in the data most compounds retested in dose-response had high values; assay type: functional; details: 9.37 µM
T3 sequence (whole entry): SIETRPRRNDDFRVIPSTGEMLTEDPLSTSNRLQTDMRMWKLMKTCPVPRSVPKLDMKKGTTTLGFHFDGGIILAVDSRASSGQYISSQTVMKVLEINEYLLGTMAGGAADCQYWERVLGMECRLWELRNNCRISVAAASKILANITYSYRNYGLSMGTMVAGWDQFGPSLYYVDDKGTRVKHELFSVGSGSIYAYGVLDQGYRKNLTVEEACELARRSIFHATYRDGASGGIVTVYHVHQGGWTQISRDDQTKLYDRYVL

Homo sapiens = species: Homo sapiens; experiment: To identify inhibition of the IFN signalling (Jak-Stat) pathway via expression of an eGFP reporter gene under the control of an IFN-stimulated response element (ISRE) containing MxA promoter.; assay type: functional; details: 30 µM
[7] = target: T4, Tyrosyl-tRNA synthetase, putative (Trypanosoma cruzi (strain CL Brener)) (UniProt Q4DSP6); experiment: Trypanosoma cruzi tyrosyl tRNA synthetase (TcYRS) _High Tyrosine SOP; assay type: functional; details: 30 µM; further: in the data most compounds retested in dose-response had high values
T4 sequence (whole entry): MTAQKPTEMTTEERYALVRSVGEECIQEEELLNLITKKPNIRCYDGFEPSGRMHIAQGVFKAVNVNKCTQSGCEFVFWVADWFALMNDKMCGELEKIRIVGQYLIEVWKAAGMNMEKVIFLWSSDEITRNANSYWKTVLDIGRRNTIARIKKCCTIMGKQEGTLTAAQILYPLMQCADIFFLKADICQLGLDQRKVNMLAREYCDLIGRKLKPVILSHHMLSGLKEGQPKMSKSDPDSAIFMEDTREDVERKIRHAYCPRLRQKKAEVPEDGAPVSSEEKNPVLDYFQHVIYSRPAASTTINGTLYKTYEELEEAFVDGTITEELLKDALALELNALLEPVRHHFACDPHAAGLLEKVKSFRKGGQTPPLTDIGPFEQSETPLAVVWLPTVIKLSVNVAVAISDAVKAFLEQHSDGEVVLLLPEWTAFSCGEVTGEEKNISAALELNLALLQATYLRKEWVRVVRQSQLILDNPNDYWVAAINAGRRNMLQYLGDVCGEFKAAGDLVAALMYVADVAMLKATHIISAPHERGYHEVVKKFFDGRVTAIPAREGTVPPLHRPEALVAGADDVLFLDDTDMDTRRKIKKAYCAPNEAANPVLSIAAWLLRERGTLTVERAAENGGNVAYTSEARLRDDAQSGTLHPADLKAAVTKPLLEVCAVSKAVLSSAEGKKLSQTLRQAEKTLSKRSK

[8] = target: T4, Tyrosyl-tRNA synthetase, putative (Trypanosoma cruzi (strain CL Brener)); experiment: Trypanosoma cruzi tyrosyl tRNA synthetase (TcYRS) SOP; assay type: functional; details: 30 µM
[9] = target: Chromo domain-containing protein 1 (Saccharomyces cerevisiae (strain ATCC 204508 / S288c) (Baker's yeast)) (UniProt P32657); experiment: ScCHD-1 Enzyme Inhibition Assay; assay type: functional; details: 30 µM; further: in the data most compounds retested in dose-response had high values
Sequence of Chromo domain-containing protein 1 (Saccharomyces cerevisiae (strain ATCC 204508 / S288c) (Baker's yeast)) (P32657 whole entry, the tested form may be a part): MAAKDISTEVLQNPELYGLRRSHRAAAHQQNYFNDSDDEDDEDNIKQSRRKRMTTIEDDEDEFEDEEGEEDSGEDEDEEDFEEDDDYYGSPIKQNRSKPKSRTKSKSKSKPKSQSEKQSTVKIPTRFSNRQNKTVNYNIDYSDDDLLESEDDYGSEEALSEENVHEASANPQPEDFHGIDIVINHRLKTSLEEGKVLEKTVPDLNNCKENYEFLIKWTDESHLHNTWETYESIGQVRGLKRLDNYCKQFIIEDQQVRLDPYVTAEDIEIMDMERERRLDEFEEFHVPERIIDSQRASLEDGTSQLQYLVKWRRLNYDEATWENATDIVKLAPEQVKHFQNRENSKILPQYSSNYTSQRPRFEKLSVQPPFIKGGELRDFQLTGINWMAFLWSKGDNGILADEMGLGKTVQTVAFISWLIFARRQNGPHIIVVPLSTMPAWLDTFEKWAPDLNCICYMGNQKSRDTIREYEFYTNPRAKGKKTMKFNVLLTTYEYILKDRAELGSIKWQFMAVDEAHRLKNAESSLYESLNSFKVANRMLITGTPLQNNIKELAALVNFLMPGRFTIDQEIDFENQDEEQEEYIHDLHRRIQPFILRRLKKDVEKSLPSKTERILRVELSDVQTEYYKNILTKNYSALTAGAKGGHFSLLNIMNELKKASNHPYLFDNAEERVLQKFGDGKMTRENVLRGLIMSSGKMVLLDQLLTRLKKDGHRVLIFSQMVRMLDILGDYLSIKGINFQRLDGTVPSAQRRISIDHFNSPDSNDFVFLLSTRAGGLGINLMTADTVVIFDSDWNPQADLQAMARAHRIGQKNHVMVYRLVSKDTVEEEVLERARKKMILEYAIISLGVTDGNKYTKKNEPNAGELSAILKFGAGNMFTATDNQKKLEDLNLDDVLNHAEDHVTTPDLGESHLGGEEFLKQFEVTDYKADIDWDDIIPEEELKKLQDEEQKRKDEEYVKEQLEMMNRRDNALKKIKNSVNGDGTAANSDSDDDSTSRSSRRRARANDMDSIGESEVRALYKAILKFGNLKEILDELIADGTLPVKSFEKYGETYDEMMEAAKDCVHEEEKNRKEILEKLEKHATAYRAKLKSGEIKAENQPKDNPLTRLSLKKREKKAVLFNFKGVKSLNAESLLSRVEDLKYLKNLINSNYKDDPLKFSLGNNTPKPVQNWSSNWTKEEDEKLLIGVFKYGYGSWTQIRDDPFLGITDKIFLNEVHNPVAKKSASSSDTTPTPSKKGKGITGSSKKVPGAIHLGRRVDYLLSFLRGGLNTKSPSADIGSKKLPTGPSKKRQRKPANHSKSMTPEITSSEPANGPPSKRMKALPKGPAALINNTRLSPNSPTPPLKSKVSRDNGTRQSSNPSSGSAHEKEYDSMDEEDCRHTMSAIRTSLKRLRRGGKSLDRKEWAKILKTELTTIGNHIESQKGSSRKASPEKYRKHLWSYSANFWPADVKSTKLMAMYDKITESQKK

CC(=O)N1CCC(c2cncc(Oc3ccccc3)n2)CC1
Percent Effect [1]: -10% | Percent Effect [2]: 0% | Percent Effect [3]: 9.22% | Percent Effect [4]: -2.36% | Percent Effect (Trypanosoma cruzi): -4.33% | Percent Effect [5]: -1.17% | Percent Effect [6]: 8.19% | Percent Effect (Homo sapiens): 14% | Percent Effect [7]: -1.06% | Percent Effect [8]: 3.85% | Percent Effect [9]: -3.75%

CC(Cc1ccco1)NC(=O)Nc1ccc(S(C)(=O)=O)nc1 (stereo not given)
Percent Effect [1]: -4.47% | Percent Effect [2]: 18.4% | Percent Effect [3]: -6.45% | Percent Effect [4]: -1.24% | Percent Effect (Trypanosoma cruzi): 4.13% | Percent Effect [5]: -0.383% | Percent Effect [6]: 9.52% | Percent Effect (Homo sapiens): 21.8% | Percent Effect [7]: 9.31% | Percent Effect [8]: 19.5% | Percent Effect [9]: -12.4%

O=C(c1cn(-c2cc(N3CCSCC3)ncn2)cn1)N1CCSCC1
Percent Effect [1]: -2.69% | Percent Effect [2]: 8.22% | Percent Effect [3]: -3.54% | Percent Effect [4]: -3.87% | Percent Effect (Trypanosoma cruzi): 6.27% | Percent Effect [5]: -1.82% | Percent Effect [6]: 24% | Percent Effect (Homo sapiens): -3.38% | Percent Effect [7]: 7.53% | Percent Effect [8]: 15% | Percent Effect [9]: -3.99%

Cc1cccc2cc(CNCCCN3CCOCC3)c(=O)[nH]c12
Percent Effect [1]: -7.31% | Percent Effect [2]: 17.6% | Percent Effect [3]: -2.19% | Percent Effect [4]: 3.5% | Percent Effect (Trypanosoma cruzi): 6.13% | Percent Effect [5]: -2.09% | Percent Effect [6]: 11.2% | Percent Effect (Homo sapiens): 2.24% | Percent Effect [7]: 3.23% | Percent Effect [8]: 14.3% | Percent Effect [9]: -27.6%

CCCc1cc(C(=O)N2CCCC(n3ccnc3C)C2)[nH]n1 (stereo not given)
Percent Effect [1]: -3.55% | Percent Effect [2]: 5.06% | Percent Effect [3]: -3.54% | Percent Effect [4]: 9.52% | Percent Effect (Trypanosoma cruzi): 3.87% | Percent Effect [5]: 3.04% | Percent Effect [6]: -7.94% | Percent Effect (Homo sapiens): 15.5% | Percent Effect [7]: 3.45% | Percent Effect [8]: 11.4% | Percent Effect [9]: -1.51%

CCN1CCC(NC(=O)CN2CCc3c(nc(C4CC4)n3C)C2)CC1
Percent Effect [1]: -2.61% | Percent Effect [2]: -5.2% | Percent Effect [3]: -9.14% | Percent Effect [4]: 13.3% | Percent Effect (Trypanosoma cruzi): 0.374% | Percent Effect [5]: 6.76% | Percent Effect [6]: -2.37% | Percent Effect (Homo sapiens): -16.3% | Percent Effect [7]: 1.94% | Percent Effect [8]: 0% | Percent Effect [9]: -7.12%

c1cnn(CCN2CCOC(Cn3cncn3)C2)c1 (stereo not given)
Percent Effect [1]: -1.82% | Percent Effect [2]: 17.7% | Percent Effect [3]: -6.27% | Percent Effect [4]: -8.37% | Percent Effect (Trypanosoma cruzi): -0.283% | Percent Effect [5]: 3.8% | Percent Effect [6]: 14.3% | Percent Effect (Homo sapiens): -0.00724% | Percent Effect [7]: 10.3% | Percent Effect [8]: 24.1% | Percent Effect [9]: -9.31%

CS(=O)(=O)c1ccccc1C(=O)NCC1Cc2ccccc2O1 (stereo not given)
Percent Effect [1]: -1.96% | Percent Effect [2]: 11% | Percent Effect [3]: -2.95% | Percent Effect [4]: 0.634% | Percent Effect (Trypanosoma cruzi): -4.31% | Percent Effect [5]: 0.455% | Percent Effect [6]: 19% | Percent Effect (Homo sapiens): 20.8% | Percent Effect [7]: 4.3% | Percent Effect [8]: 7.5% | Percent Effect [9]: -5.76%

CC(C)c1noc(CCCC(=O)N2CCC(Cc3cccnc3)CC2)n1
Percent Effect [1]: 1.54% | Percent Effect [2]: -2.53% | Percent Effect [3]: 1.06% | Percent Effect [4]: 8.41% | Percent Effect (Trypanosoma cruzi): -6.14% | Percent Effect [5]: 4.18% | Percent Effect [6]: -2.05% | Percent Effect (Homo sapiens): 16.4% | Percent Effect [7]: 0.493% | Percent Effect [8]: -3.8% | Percent Effect [9]: -3.44%

O=C(c1ccc(O)cc1)N1CCN(C(=O)c2ccc3c(c2)COC3)CC1
Percent Effect [1]: -4.15% | Percent Effect [2]: 10.1% | Percent Effect [3]: -4.98% | Percent Effect [4]: 13.3% | Percent Effect (Trypanosoma cruzi): -1.98% | Percent Effect [5]: -2.66% | Percent Effect [6]: 4.01% | Percent Effect (Homo sapiens): -19.9% | Percent Effect [7]: 4.43% | Percent Effect [8]: 8.86% | Percent Effect [9]: -6.29%
